Among the data in PubChem BioAssay AID1259309 (ICCB-Longwood Screening Facility, Harvard Medical School, 2017) are growth inhibition values, retold here.

“And” between values parts separate entries of the source, which are not always exact repeats. Equal values may be shown once. Screen size: about 330,000 compounds; about 1,800 (0.55%) were called active. Shown is part of a subset that was picked to be rich in actives. Values without a mark were called inactive. Rule as the data show it: active = growth inhibition above about 68%; inactive = the rest.

This assay can be described thus: growth inhibition of ugtP-null S. aureus, primary screen, RN4220 ugtP deletion, OD600 (AID 1259309).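 Also: plate controls were untreated wells for no effect and antibiotic for full effect.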 The following applies: 16 h, active compounds read high.
Take `Cc1nnc(SCc2cc(=O)[nH]c(N3CCN(Cc4ccccc4)CC3)n2)s1`: the growth inhibition is 0.849%.
In the case of `CC(Oc1ccc2ccccc2c1)C(=O)NNC(=S)NC(=O)c1ccco1` (stereo not drawn), the growth inhibition was 91.7% (active).
The value for `CCCn1c(=O)c(C(=O)Nc2cc(C)ccn2)c(O)c2ccccc21` was 11.7%.
The value for `COC(=O)C1=C(c2ccc(S(C)(=O)=O)cc2)CC2CCC1N2C(=O)N1CCCC1` (stereo not drawn) was 2.31%; that for `COc1ccccc1CN(C)C(=O)c1cc2ccccc2o1` was 9.31%.
With `NC(=O)C(=O)NN=Cc1cccc(C(F)(F)F)c1`, the growth inhibition was 6.69%.
Turning to `COc1ccc(C(=O)NN=Cc2ccc(OC)c(CN3CCCc4ccccc43)c2)cc1`, the growth inhibition was -10.3%.
In the case of `O=C(O)CCC(=NNC(=O)c1cn(-c2ccccc2)nc1-c1ccccc1)C(=O)O` it was 0.633%; in that of `COc1cccc(-c2cnc(OC(C)(C)C)nc2OC(C)(C)C)c1`, 99.2% (active); in that of `ON=Cc1ccc(OCc2ccccc2)c(Br)c1`, 1.91%.
The value for `COc1ccc2nc(N=C(N)NC(=O)N3c4ccccc4Sc4ccccc43)nc(C)c2c1` was -21.3%; that for `CCN(CC(=O)Nc1ccc(OC)cc1)C(=O)CSCc1ccc(C)cc1` was 3.82%; that for `CCOC1OC(C(=O)N2CCN(Cc3ccc4c(c3)OCO4)CC2)=CC(c2cn(C(C)=O)c3ccccc23)C1CCCO` (stereo not drawn) was -12.6% and 8.11%.
In the case of `CC(=NOCC(=O)OCC(=O)Nc1cc(S(C)(=O)=O)ccc1Cl)c1ccc2c(c1)OCO2` it was 4.9%; in that of `Cc1cc([N+](=O)[O-])cc(C=NNC(=O)C2COc3ccccc3O2)c1O` (stereo not drawn), 9.3%.
Take `Cc1nnc(SCC(=O)Nn2cnnc2)s1`: the growth inhibition is -2.34%.
The value for `O=C(NN=Cc1ccncc1)c1cccc(NC(=O)c2ccc(Cl)cc2)c1` was -6.73%; that for `O=C(O)C(c1ccccc1)N1C(=O)/C(=C\c2ccc(-c3cccc(Cl)c3)o2)SC1=S` (stereo not drawn) was 95.7% (active).
Regarding `CC(C)CC(=O)NC(=S)Nc1cc(C(=O)O)ccc1Cl`, the growth inhibition is 9.77%.
The value for `Cc1nn(-c2ccccc2)c(Cl)c1/C=C/C(=O)c1ccc(O)cc1` was 86.2% (active); that for `C/C(C=NNC(=O)c1nnn(-c2nonc2N)c1C(C)C)=C\c1ccccc1` was -3.08%; that for `Cc1ccc(O)c(-c2cc(C(=O)NCc3ccccc3)[nH]n2)c1` was 7.53%.
Consider `COc1ccc(-c2csc3ncnc(N4CCN(S(=O)(=O)c5cccc(F)c5)CC4)c23)cc1`, for which the growth inhibition was -16.7%.
In the case of `FC(F)(F)c1cccc(NC(=S)Nc2cccc(Cl)c2)c1` it was 93.1% (active).
Take `Cc1cc(N=Nc2ccc3ccccc3c2)ccc1O`: the growth inhibition is 100% (active).
The value for `O=C(COc1ccccc1)NCC(=O)NN=C/C=C/c1ccccc1` was 2.76%; that for `Cc1ccc(SC(=NS(=O)(=O)c2ccc(Cl)cc2)c2ccccc2)cc1` was 60.7%.
In the case of `Cc1cc(SCC(=O)NN=Cc2ccc(O)c(O)c2)nc2ccccc12` it was -2.24%; in that of `COc1ccc2c(c1)OC(O)(C(F)(F)C(F)F)CC2=O` (stereo not drawn), 99.4% (active); in that of `CS(=O)(=O)c1ccc(CNC(=O)[C@]2(C(F)(F)F)CC(CCc3ccccc3)CCCO2)cc1` (stereo partly drawn), -0.803%.
As to `C#CCOCCOCCOCCNc1nc(N2CCN(C(=O)C(CCCCN)n3cc(C(N)CC(C)C)nn3)CC2)nc(N2CCN(C(=O)C(CCCCN)n3cc(C(N)CC(C)C)nn3)CC2)n1` (stereo not drawn), the growth inhibition is 0.321%.
In the case of `Cc1cccc(NC(=O)CSC(N)=O)c1C` it was 8.69%.
In the case of `CSCCC(NC(=O)c1ccc(Cl)cc1Cl)C(=O)NNC(=O)c1csc(N2CCOCC2)n1` (stereo not drawn) it was 6.67%; in that of `CC(=O)Nc1ccc(C(=O)NN=CC2CC3C=CC2C3)cc1` (stereo not drawn), 9.12%.
In the case of `COC(=O)c1ccc(SCc2ccccc2)nc1` it was 3.84%.
With `CC(=NNC(=O)C1CC1c1ccccc1)c1cccs1` (stereo not drawn), the growth inhibition was 3.01%.
In the case of `COc1ccc(C=NNC(=O)c2ccccc2OC)cc1COc1ccccc1[N+](=O)[O-]` it was 4.98%.
In the case of `CCCC(C#Cc1ccc(N(C)C)cc1)=C1c2ccccc2C(=O)N1c1ccccc1` it was 13.2%; in that of `Nc1nonc1C(=O)NN=Cc1ccc([N+](=O)[O-])o1`, 70.5%; in that of `COc1cc(C(=O)NN=Cc2cc([N+](=O)[O-])cs2)cc(OC)c1OC`, 2.4%.
On to `Cc1ccc(-c2nnnn2C2CC(=NNC(N)=S)C3OCC2O3)cc1` (stereo not drawn), for which the growth inhibition was 3.57%.
In the case of `CCn1c(SCCC(C)C)nnc1-c1c[nH]c2ccccc12` it was -3.66%.
For the molecule `CC(C)(C)Cc1nnc(NC(=O)c2cc(-c3ccccc3)nc3ccccc23)s1`, the growth inhibition was -17.6%.
The value for `CCOC(=O)CN1C(=O)NC(c2ccco2)C(C(C)=O)=C1C` (stereo not drawn) was -0.836%.
With `O=C(COC(=O)c1ccc(F)cc1)NCC1COc2ccccc2O1` (stereo not drawn), the growth inhibition was -4.48%.
For the molecule `C/C(C=NNC(=O)CSc1nc2ccccc2n1C)=C\c1ccco1`, the growth inhibition was 3.58%.
The value for `CC(C)C(=NNc1ccccc1[N+](=O)[O-])c1ccccc1` was 42.3%; that for `CC(=NNC(=O)c1cc(-c2ccc(Br)s2)[nH]n1)c1ccncc1` was -6.85%.
The value for `CCCCC1CC1C(NC(=O)c1cccs1)c1ccc(C(F)(F)F)cc1` (stereo not drawn) was 3.18%.
On to `Cc1ccc(OCC(=O)NNC(=S)NCc2ccccc2)cc1`, for which the growth inhibition was -11.7%.
The value for `COc1cc(C(=O)NN=Cc2cn(Cc3cccc(F)c3)c3ccccc23)ccc1O` was -6.8%.
The value for `CSc1sccc1C=NNC(=O)c1ccncc1` was -0.193%; that for `CCOC1OC(C(=O)N2CCOCC2)=CC(c2ccc3c(c2)OCO3)C1CCCO` (stereo not drawn) was 2.32%; that for `O=C(CC(O)(C(F)(F)F)C(F)(F)F)Nc1ccc(Cl)c(Cl)c1` was 100% (active).
The value for `CCCc1c(C(=O)NN=Cc2ccncc2)nnn1-c1nonc1N` was -1.92%; that for `O=C(Oc1ccc(C=NNc2ccccc2)cc1)c1ccccc1` was -8.03%.
On to `O=c1c2ccccc2nc(/C=C/c2ccc(F)cc2)n1-c1ccccc1O`, for which the growth inhibition was 97.9% (active).
The value for `Cc1ccccc1NC(=O)CSC(=O)c1ccccc1` was 5.32%; that for `O=C(NN=Cc1cccs1)c1cnccn1` was 1.82%.
The value for `CCCCN1C(=N)N(C(C)CN2CCCC2CN2C(N)=NCC2Cc2ccccc2)CC1C(C)CC` (stereo not drawn) was 2.45%.
In the case of `OCCC1CC(O)C(O)[C@]2(OCCCc3ccccc32)O1` (stereo partly drawn) it was 4.16% and 2.75%; in that of `COc1ccc(NC(=O)ON=Cc2ccc(Br)cc2)cc1`, 4.87%; in that of `O=c1c2ccccc2nc(/C=C/c2ccco2)n1-c1ccccc1O`, 92% (active).
`CCC(=O)Nc1cccc(C2=NOC3(C2)CC(C(N)=O)N(C(=O)COc2ccc(Cl)cc2)C3)c1` (stereo not drawn): the growth inhibition is 3.89%.
The value for `COc1ccc(C(=O)NN=Cc2ccc(OC(=O)c3cccc4ccccc34)c([N+](=O)[O-])c2)cc1` was 96.8% (active).
For `CCCCCn1c(=O)c(C(=O)NCc2ccccn2)c(O)c2ccccc21`, the growth inhibition was 10.1%.
The value for `Cc1csc(Nc2ccc(Cl)cc2)[n+]1-c1ccc(Cl)cc1` was 94.3% (active).
The value for `CC(C)NC(=O)CC(=O)NN=Cc1c(F)cccc1Cl` was -1.54%; that for `Cc1cc(=O)n2[nH]c(-c3cccc(Cl)c3)cc2n1` was -2.61%.
For the molecule `Cc1ccc(OCC(=O)NCCCNC(=O)c2ccco2)cc1C`, the growth inhibition was -2.8%.
The value for `COc1ccccc1NC(=O)c1ccc2nc(N3C(=O)CCC3=O)sc2c1` was -9.64%; that for `N#CC1=C(SCc2ccc(C#N)cc2)N=C(N)C(c2nc(-c3ccccc3)cs2)C12CCCCC2` (stereo not drawn) was 92.2% (active); that for `O=C(CSc1nc2ccccc2n1Cc1ccc(Cl)cc1)NN=Cc1ccccc1C(=O)O` was 0.317%.
In the case of `COc1ccc(OC)c(C=NNC(=O)c2ccc(-c3ccccc3)cc2)c1` it was 1.81%.
`CN1CCSC1=CC=C1C(=O)N(C)C(=S)N1C`: the growth inhibition was -5.24%.
For the molecule `Cc1cccc(NC(=S)Nc2ccc(Cl)c(Cl)c2)c1`, the growth inhibition was 98.9% (active).
On to `NC(=O)CC1NC(=O)C(CCC(=O)O)NC(=O)c2cc([N+](=O)[O-])cc(I)c2NCCCC(C(N)=O)NC1=O` (stereo not drawn), for which the growth inhibition is 5.02%.
The value for `COc1cccc(-c2nnc(NC(=O)c3ccc(S(=O)(=O)N(CC(C)C)CC(C)C)cc3)o2)c1` was 100% (active); that for `CCOc1ccc(-c2c(C(=O)NN=C(C)c3ccccc3OC)nnn2-c2nonc2N)cc1` was 7.28%.
On to `O=C(CSc1nc2ccccc2c(=O)n1-c1ccc(F)cc1)NC1CC1`, for which the growth inhibition is 2.6%.
The value for `COc1ccc(CC2CN3C(=NCC3C)N2CCNC(=O)CCC2CCCCC2)cc1` (stereo not drawn) was -6.07% and 2.3%; that for `CCCC12CN3CCN(CC(C3)C1=NNC(=O)Nc1ccccc1)C2` was 1.17%; that for `N#CC1=C(SCc2ccccc2)NC(=O)C(C#N)C12CCCC2` (stereo not drawn) was -2.16%.
In the case of `NCCCCC(C(=O)N1CCNCC1)n1cc(CCC(=O)O)nn1` (stereo not drawn) it was 3.28%.
Regarding `O=C(Nc1ccccc1)C1CC=CC2CCN(Cc3ccc(Cl)c(Cl)c3)C(=O)C21` (stereo not drawn), the growth inhibition was 2.24%.
`COc1ccc(-c2nnc(NC(=O)CS(=O)(=O)c3ccc(Cl)cc3)o2)c(OC)c1`: the growth inhibition is 46.4%.
In the case of `O=c1ccnc(Nc2ccc(Cl)cc2)[nH]1` it was -0.107%.
In the case of `O=C(/C=C/c1ccc([N+](=O)[O-])o1)NNC(=O)c1ccc(F)cc1` it was 98.7% (active); in that of `CCCCC(O)(CCCC)C(=O)NN=C(C)c1ccc(Cl)cc1`, -3.08%; in that of `Cc1ccc(OC(=O)c2cc3ccccc3o2)cc1`, 98% (active).
Turning to `CC1(C)SC2C(NC(=O)COc3ccccc3)C(=O)N2C1C(=O)O` (stereo not drawn), the growth inhibition is 101% (active).
In the case of `O=C(NC(=S)Nc1ccccc1N1CCCCC1)c1ccc(F)cc1` it was 59.3%; in that of `COc1cc(NS(=O)(=O)c2ccc(NC(=O)c3ccc([N+](=O)[O-])cc3)cc2)ncn1`, 2.78%.
For `Cc1ccccc1N/C(SCc1ccc(Cl)cc1)=C(/C#N)C(N)=O`, the growth inhibition is 84.4% (active).
The value for `COC(=O)c1ccccc1-c1ccc(C=NNc2nc(N3CCCC3)nc(N3CCCC3)n2)o1` was -8.43%; that for `COc1ccc(C2CC(=O)C=C(c3ccc4ccn(C)c4c3)C2)cc1` (stereo not drawn) was 4.99%; that for `Cc1cccc(OCC(=O)NC2CC(C)(C)NC(C)(C)C2)c1` was -2.79%.
In the case of `COC(=O)c1ccc(-c2c(-c3ccccc3)ncc3cc(OC)c(OC)cc23)cc1` it was 97.6% (active).
